Assay outcomes: PubChem, National Center for Advancing Translational Sciences (NCATS)
The full list was thinned out, with hits kept by preference.
Pf Dd2 inh: blocks in vitro growth of P. falciparum Dd2; P. falciparum Dd2 growth, SYBR Green, 72 h; Potency, µM (series often up to 28.9 µM), without a hit: at the top dose activity, negative = inhibition, usual class: inhibitors; 120,000 tested, 4.3% active; AID 1347417; active = well fitted inhibition curve with a large enough effect;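 also: plate controls were DMSO vehicle for no effect and reference drug for full effect; nearly all actives have a fitted effect of over 65% in size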
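Infected erythrocytes (Dd2, 0.3% parasitemia, 2.5% hematocrit final) are added to compound in RPMI-1640/Albumax II medium, grown 72 h at 37C in low oxygen, then lysed with saponin/Triton-X containing SYBR Green and read by fluorescence.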
Active calls of the source: *; ! = not active in a repeat; [ ] = another dose, or the depositor's remark. Potency is read from the fitted curve at half-maximal effect.

O=C(CCC1CCCC1)N1CC(c2noc(COc3ccccc3)n2)C1 was read as Pf Dd2 inh inactive.
COC(=O)c1cc2sc(C)cc2n1Cc1ccccc1 was read as Pf Dd2 inh -7%.
CCOc1ccccc1CNC(=O)[C@H]1CCC[C@H]1NC(=O)c1ccc(OC)cc1 was read as Pf Dd2 inh 11µM*.
O=C([C@H]1C[C@H](Oc2ccccc2)CN1S(=O)(=O)Cc1ccccc1F)N1CCOCC1 was read as Pf Dd2 inh inactive.
For Cc1c(CCC(=O)N2CCCCC2)c(=O)oc2cc3occ(C(C)(C)C)c3cc12 the results were Pf Dd2 inh inactive.
Screening CNC(=O)c1cccc2c(C)nnn12 returned Pf Dd2 inh -1%[44.1 µM].
COCCNC(=O)Cn1cccc1-c1nc(-c2ccc(OC)c(F)c2)no1 was read as Pf Dd2 inh -3%.
COc1ccc(C2=NOC3(CCN([S+](=O)([O-])c4ccccc4)C3)C2)cc1 (stereo not drawn) was read as Pf Dd2 inh inactive.
`COc1ccc(-c2nc3sc(CCNC(=O)Cc4ccc(Cl)cc4)c(C)n3n2)cc1` gave Pf Dd2 inh 6%.
`Cc1cc(C)n(CCC(=O)N2[C@H]3CC[C@@H]2c2cnc(-c4ccccc4)nc2C3)n1` gave Pf Dd2 inh inactive.
For CCOc1ccc(C(=O)N2CCC[C@H]2c2nc(-c3ccc(OC)cc3)no2)cc1OCC the results were Pf Dd2 inh inactive.
For CCN(C(=O)c1cc2c(=O)oc3ccccc3c2s1)c1cccc(C(F)(F)F)c1 the results were Pf Dd2 inh -4%.
Screening COCCNc1nc2cc(-c3nc(-c4cccnn4)no3)ccc2n1C returned Pf Dd2 inh 6.3µM*.
Cc1ccccc1-n1cc(-c2ccnc(NC(C)Cc3ccncc3)n2)cn1 (stereo not drawn) was read as Pf Dd2 inh 8.9µM*.
`CCc1ccc(-c2nc3c(c(SCc4ccccc4F)n2)Cc2c(CO)cnc(C)c2O3)cc1` gave Pf Dd2 inh -10%.
For CCc1ccc(N2CC(c3noc(-c4ccc(OC)c(F)c4)n3)CC2=O)cc1 (stereo not drawn) the results were Pf Dd2 inh 9%.
Screening COCCc1noc(-c2ccc(N(C)Cc3ccnc(C)c3)nc2)n1 returned Pf Dd2 inh -12%.
`Cc1ccc(-c2nc(CSc3nncn4c3cc3occc34)c(C)o2)cc1` gave Pf Dd2 inh -12%.
Screening CCc1ccc(NC(=O)Cn2ncc3c(C)n(Cc4cccc(Cl)c4)c(C)c3c2=O)cc1 returned Pf Dd2 inh -2%.
CC1=NS(=O)(=O)N(C)C=C1C(=O)OCc1nc(C)no1 was read as Pf Dd2 inh 104%.
For CSc1ccc(C2c3c(-c4ccccc4O)n[nH]c3C(=O)N2Cc2ccncc2)cc1 (stereo not drawn) the results were Pf Dd2 inh 13µM*.
CCN(CC)S(=O)(=O)c1ccc(NC(=O)[C@H](CSCc2ccccc2)N2Cc3ccccc3C2=O)cc1 was read as Pf Dd2 inh 5µM*.
Screening CCOc1ccc(NC(=O)CSc2nnc(NC(=O)Nc3ccccc3)s2)cc1 returned Pf Dd2 inh 29%.
For Cc1ccccc1NC(=O)CC1NCCNC1=O (stereo not drawn) the results were Pf Dd2 inh 11%.
`Cc1cc(N2CCC(C(=O)NCCC(C)C)CC2)n2nc(C)c(-c3ccc(Cl)cc3)c2n1` gave Pf Dd2 inh 59%.
Screening CCOC(=O)c1c(C)[nH]c(C)c1S(=O)(=O)N1CCCC(C(=O)Nc2cccc(C)n2)C1 (stereo not drawn) returned Pf Dd2 inh -5%.
For CC(C)(C)OC(=O)N1CCC(c2c(C(=O)N3CCOCC3)cnn2-c2cccc(F)c2)CC1 the results were Pf Dd2 inh 12%.
For CN1CCN(c2nc3c(c(=O)[nH]2)CCN(Cc2cccc(C(F)(F)F)c2)CC3)CC1 the results were Pf Dd2 inh 10%[5.79 µM].
CC(C)(O)C#Cc1ccc(CN2CCCC(CCC(=O)Nc3ccccc3F)C2)s1 (stereo not drawn) was read as Pf Dd2 inh -7%.
`COc1ccc(Cl)cc1NC(=O)CSc1nc2c([nH]c3ccccc32)c(=O)n1-c1ccccc1` gave Pf Dd2 inh 4.5µM*.
`COc1cc(C2c3c(oc4ccccc4c3=O)C(=O)N2Cc2ccccc2Cl)ccc1O` (stereo not drawn) gave Pf Dd2 inh -26%.
For Cc1ccc(OCCSc2nc3ccc(NC(=O)COc4ccc(F)cc4)cc3s2)cc1 the results were Pf Dd2 inh 19%.
For Cc1noc2c(-c3cn[nH]c3)cc(-c3cccc(C(F)(F)F)c3)nc12 the results were Pf Dd2 inh -24%[44.1 µM].
CCOc1ccc(/C=C/C(=O)Nc2sc3c(c2C(=O)OC)C(C(=O)OC)CC3)cc1 (stereo not drawn) was read as Pf Dd2 inh -5%.
`CCOC(=O)c1c(NC(=O)CS(=O)(=O)c2ccc(C)cc2)sc2c1CCC(C)C2` (stereo not drawn) gave Pf Dd2 inh 42%.
Screening CC(=O)Nc1cccc(-c2ccc3c(n2)CN(Cc2nc4ccccc4s2)C(=O)CO3)c1 returned Pf Dd2 inh -10%.
For O=C(COc1ccc(Cl)cc1)Nc1ccc(C(=O)OCc2cc(=O)n3ccsc3n2)cc1 the results were Pf Dd2 inh inactive.
CCOc1ccccc1C(=O)Nc1ccc(S(=O)(=O)Nc2nc(C)cc(C)n2)cc1 was read as Pf Dd2 inh -4%.
Screening N#CC1=C(N)N(c2cccc(Cl)c2)C2=C(C(=O)CCC2)C1c1cc(CN2CCOCC2)cs1 (stereo not drawn) returned Pf Dd2 inh 10µM*.
O=C(CCC1CCCCC1)NC1CCN(c2cn[nH]c(=O)c2)CC1 was read as Pf Dd2 inh 2%.
O=C(NCc1ccc2c(c1)OCO2)c1csc(N2CCN(c3ccc(F)cc3)CC2)n1 was read as Pf Dd2 inh inactive.
`Cc1cnc(C2CC2)n1CCN` gave Pf Dd2 inh inactive.
`NCCC(=O)N1CCC2(CC1)CN(C(=O)Cc1ccc(Cl)cc1)CCO2` gave Pf Dd2 inh 7%.
For O=C(CCn1c(=O)c2cccn2c2cccnc21)N1CCN(c2cccc(C(F)(F)F)c2)CC1 the results were Pf Dd2 inh inactive.
For O=c1[nH]c(C2CCCN(Cc3cccc(-c4cccs4)c3)C2)nc2ccc(F)cc12 (stereo not drawn) the results were Pf Dd2 inh 8.9µM*!.
Screening COc1ccccc1C(=O)NC[C@@H]1C=C(C)[C@H](CC(=O)NCc2ccccn2)C[C@H]1C(C)C returned Pf Dd2 inh inactive.
For COc1cccc(C2C=C(c3ccccc3)Nc3c(C(=O)Nc4ccccc4)cnn32)c1OC (stereo not drawn) the results were Pf Dd2 inh 0%.
Cc1ccc(NS(=O)(=O)c2ccc3c(c2)NC(=O)C(C)C(=O)N3)cc1F (stereo not drawn) was read as Pf Dd2 inh 0%.
O=C(C[C@@H]1O[C@H](CNCc2ccc(F)cc2)[C@@H](O)[C@H]1O)NCCN1CCOCC1 was read as Pf Dd2 inh 43%[44.1 µM].
Screening CCCCN1C(=O)c2[nH]nc(-c3ccccc3O)c2C1c1ccc(C(C)(C)C)cc1 (stereo not drawn) returned Pf Dd2 inh 2.8µM*.
`Cc1ccc(NC(=O)N2CCN3CCCCC3C2)cc1F` (stereo not drawn) gave Pf Dd2 inh -14%.
Screening COc1ccccc1C(=O)N1CCC2(CC1)NC(=O)c1ccccc1O2 returned Pf Dd2 inh inactive.
`CN1CCCCC(CC(=O)NCc2cccc(Cl)c2)C1=O` (stereo not drawn) gave Pf Dd2 inh 15%.
`O=C(c1ccc2cc[nH]c2c1)N1C[C@@H](CO)[C@H](c2ccccn2)C1` gave Pf Dd2 inh 16%.
